We go through 1 molecule from PubChem BioAssay (EPA / NIEHS).

Assay [1] in a line: CCTE_Shafer_MEA_dev_bursting_electrodes_number: CCTE's Neural Network Formation Assay for Number of Bursting Electrodes, Shafer Lab (AID 2284043; active = hit-call score of the fitted dose curve at least 0.9, where 1 is the maximum;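 also: potency is for loss of bursting electrodes relative to DMSO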). In a few lines: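 Primary rat cortical neurons were cultured on PEI-coated 48-well MEA plates (16 electrodes/well) and exposed from plating through day 12, with compound renewed at feeds on DIV 5 and 9. Electrodes bursting ≥1 per 2 min were counted on DIV 5, 7, 9, 12; trapezoidal AUC taken.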

A short description of assay [2]: CCTE_Shafer_MEA_dev_per_burst_interspike_interval: CCTE's Neural Network Formation Assay for Burst Interspike Interval, Shafer Lab (AID 2284044).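 Also: potency for a decrease of within-burst interspike interval below DMSO level.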 The method in brief: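 Readout is the average time between spikes inside single-electrode bursts, taken as a well mean across bursting electrodes. Cortical neurons from rat developed networks on MEA plates under continuous 12-day exposure; recordings on days 5, 7, 9 and 12 were integrated by trapezoidal AUC.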

Assay [3] in a line: CCTE_Shafer_MEA_dev_burst_duration_mean: CCTE's Neural Network Formation Assay for Mean Burst Duration, Shafer Lab (AID 2284045).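 Also: curve fitted for loss meaning shorter burst duration than DMSO.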 The method in brief:
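Primary rat cortical neurons on PEI-coated 16-electrode MEA wells, exposed from plating through day 12 with compound renewed at DIV 5 and 9; spontaneous activity recorded days 5, 7, 9, 12. Well-mean burst duration collapsed as trapezoidal AUC, fitted for loss versus DMSO.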

Assay [4] in a line: CCTE_Shafer_MEA_dev_interburst_interval_mean: CCTE's Neural Network Formation Assay for Mean Interburst Interval, Shafer Lab (AID 2284046).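 Also: well-mean interburst interval of bursting electrodes as AUC over four recording days; curve fitted for decrease in interburst interval relative to DMSO.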 The method in brief:
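Primary rat cortical neurons on PEI-coated 48-well MEA plates (laminin added with cells at plating) (16 electrodes/well), exposed from plating day 0 with renewal at DIV 5 and 9. Mean inter-burst interval averaged over bursting electrodes, AUC across days 5, 7, 9, 12; DMSO baseline.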

Assay [5] is described as follows: CCTE_Shafer_MEA_dev_inter_network_spike_interval_mean: CCTE's Neural Network Formation Assay for Mean Inter-network Spike Interval, Shafer Lab (AID 2284047).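 Also: potency for a decrease in mean inter-network spike interval below DMSO.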 In a few lines:
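Mean time between consecutive network-spike peaks, recorded extracellularly (adaptive spike detection) on DIV 5, 7, 9 and 12, summarized as trapezoidal AUC. Rat cortical cultures on MEAs dosed continuously days 0–12, re-dosed at feeds; loss-of-signal fit relative to DMSO.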

A short description of assay [6]: CCTE_Shafer_MEA_dev_network_spike_number: CCTE's Neural Network Formation Assay for Number of Network Spikes, Shafer Lab (AID 2284048). In a few lines:
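Primary rat cortical neurons were seeded at 1.5 x 10^5 cells/well on PEI-coated 16-electrode MEA wells with laminin, exposed from plating day 0, compound renewed at DIV 5 and 9. Network spikes were recorded on days 5, 7, 9, 12 and summarized as trapezoidal AUC versus DMSO.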

The nature of assay [7]: CCTE_Shafer_MEA_dev_network_spike_peak: CCTE's Neural Network Formation Assay for Mean Number of Electrodes in Network Spike, Shafer Lab (AID 2284049).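 Also: fitted for loss of signal meaning fewer electrodes in network spikes than DMSO.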 In a few lines:
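Continuous 12-day exposure of rat cortical cultures, starting at plating, on MEA plates. Endpoint: electrodes participating in network-spike peaks, AUC across DIV 5–12, DMSO as negative control.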

Assay [8] can be described thus: CCTE_Shafer_MEA_dev_spike_duration_mean: CCTE's Neural Network Formation Assay for Mean Spike Duration, Shafer Lab (AID 2284051).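 Also: potency for a decrease in mean network spike duration versus DMSO.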 The method in brief: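 Spontaneous activity was recorded on days 5, 7, 9 and 12 from rat cortical cultures grown on microelectrode arrays and dosed continuously from day 0, with media and compound renewed after the DIV 5 and 9 recordings. Network-spike duration was collapsed by area under the curve.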

Assay [9] is described as follows: CCTE_Shafer_MEA_dev_network_spike_duration_std: CCTE's Neural Network Formation Assay for Standard Deviation of Network Spike Duration, Shafer Lab (AID 2284052).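 Also: hits are decreases in network spike duration SD versus DMSO vehicle.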 In a few lines:
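Network spike duration variability was collapsed across recordings on days 5, 7, 9 and 12 by trapezoidal area-under-curve and fitted downward against DMSO. Cultures were rat cortical neurons on PEI-coated MEA plates, dosed continuously from plating, refed with compound DIV 5/9.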

Assay [10] is described as follows: CCTE_Shafer_MEA_dev_per_network_spike_spike_number_mean: CCTE's Neural Network Formation Assay for Mean Number of Spikes in a Network Spike, Shafer Lab (AID 2284053).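 Also: fitted as decrease in spikes per network spike relative to DMSO.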 In a few lines: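 Mean spike count within each network spike, taken in a 0.05 s window at its peak, was recorded on days 5, 7, 9 and 12 and integrated as trapezoidal area under the curve. Rat cortical cultures on MEA plates received continuous compound from day 0, refreshed at medium changes on DIV 5 and 9.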

Assay [11] can be described thus: CCTE_Shafer_MEA_dev_per_network_spike_spike_percent: CCTE's Neural Network Formation Assay for Percent of Spikes in a Network Spike, Shafer Lab (AID 2284054). In a few lines:
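Primary rat cortical neurons on 16-electrode MEA wells (PEI-coated, laminin at plating), exposed from day 0 with renewal at DIV 5 and 9; spikes within 0.05 s of network-spike peaks over total spikes, AUC across days 5, 7, 9, 12.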

Assay [12] can be described thus: UKN5_HCS_SBAD2_cell_viability: Viability Assessment in the University of Konstanz (UKN) Leist Lab Neurite Outgrowth Assay in human iPSC-derived immature Dorsal Root Ganglia Neurons (UKN5) (AID 2284056). In a few lines:
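iPSC-derived immature peripheral neurons (SBAD2) seeded on Matrigel with CHIR99021, SU5402 and DAPT, dosed 1 h later for 24 h. Viability from Hoechst H-33342 and calcein-AM live staining, high-content imaging; bidirectional fit versus DMSO.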

Assay [13] can be described thus: CCTE_Shafer_MEA_dev_LDH: CCTE's Lactate Dehydrogenase Assay for Cytotoxicity in the Neural Network Formation Assay, Shafer Lab (AID 2284068; active = hit-call score of the fitted dose curve at least 0.9, where 1 is the maximum;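 also: exposure for twelve days from plating with re-dosing on DIV 5 and 9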). The method in brief:
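Primary rat cortical neurons were cultured on PEI-coated MEA plates and exposed from plating through day 12, with compound renewed at medium changes on DIV 5 and 9. LDH activity was read spectrophotometrically; loss of signal versus DMSO indicates reduced viability.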

Assay [14] in a line: UKN5_HCS_SBAD2_neurite_outgrowth: University of Konstanz (UKN) Leist Lab Neurite Outgrowth Assay in human iPSC-derived immature Dorsal Root Ganglia Neurons (UKN5) (AID 2284070). As to conditions: actives raise or lower the signal. In a few lines: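 SBAD2 neurons, 24 h compound treatment, calcein-AM neurite area via HCS imaging; DMSO baseline, gain or loss of signal.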
A short description of assay [15]: UKN2_HCS_IMR90_neural_migration: University of Konstanz (UKN) Leist Lab Neural Crest Cell Migration Assay in human induced IMR90 Pluripotent Stem Cells (UKN2) (AID 2284204). As to conditions: actives raise or lower the signal. The method in brief:
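iPSC-derived IMR90 neural crest cells on PLO/laminin/fibronectin were seeded around silicone stoppers; after stopper removal, migration in N2-S medium with EGF and FGF ran 24 h before 24 h chemical exposure. Calcein-AM/Hoechst high-content imaging; bidirectional fit versus DMSO.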

Assay [16] can be described thus: UKN4_HCS_LUHMES_neurite_outgrowth: University of Konstanz (UKN) Leist Lab Neurite Outgrowth Assay in human LUHMES cells (UKN4) (AID 2284206). As to conditions: actives raise or lower the signal. In a few lines: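 2-day-differentiated LUHMES, 24 h cpd exposure, live calcein-AM + H-33342 stain, HCS fluorescence imaging of neurite area; DMSO = baseline, bidirectional fit.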

Assay [17] can be described thus: CCTE_Mundy_HCI_Cortical_Synap_Neur_Matur_NeuriteSpotCountPerNeuriteLength: CCTE's Synaptogenesis and Neurite Maturation Assay in rat cortical cells for Neurite Spot Count per Neurite Length, Mundy Lab (AID 2284210). The method in brief:
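Rat primary cortical cultures, glia arrested with AraC at DIV 5, were dosed with media change at DIV 7 and fixed at DIV 12. Synaptophysin puncta per MAP2-labelled neurite length were quantified by high-content imaging versus DMSO.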

Assay [18] in a line: CCTE_Mundy_HCI_Cortical_Synap_Neur_Matur_BPCount: CCTE's Synaptogenesis and Neurite Maturation Assay in rat cortical cells for Branch Point Count, Mundy Lab (AID 2284211). The method in brief:
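Branch point number is quantified by automated imaging of fluorescently labelled neurites and synapses in rat primary cortical neurons exposed from DIV 7 to DIV 12. Activity is analysed relative to DMSO negative control.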

Assay [19] can be described thus: CCTE_Mundy_HCI_Cortical_NOG_NeuriteCount: CCTE's Neurite Outgrowth Assay in rat cortical cells for Neurite Count, Mundy Lab (AID 2284212).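 Also: cells fixed about two days after chemical exposure began.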 In a few lines:
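Neurite number per cell from high-content imaging of betaIII-tubulin immunostaining, with Hoechst nuclear counterstain.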

Assay [20] can be described thus: CCTE_Mundy_HCI_Cortical_NOG_NeuriteLength: CCTE's Neurite Outgrowth Assay in rat cortical cells for Neurite Length, Mundy Lab (AID 2284213).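 Also: neurites imaged about 48 to 50 h after chemical exposure began.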 In a few lines:
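Neurite length was read by high-content imaging of βIII-tubulin-labelled neurites in rat primary cortical cultures. Activity was fitted relative to DMSO.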

Results filed as inconclusive are left out. Active and inactive are the calls of the source. The calls were made as follows, unless noted: active = hit-call score of the fitted dose curve at least 0.9, where 1 is the maximum; inactive = score below 0.9.

`CNCCC(Oc1ccc(C(F)(F)F)cc1)c1ccccc1` (stereo not given): the AC50 in assay [1] was 1.79 µM (active); in assay [2], 3.14 µM (active); in assay [3], 2.81 µM (active); in assay [4] it was 4.18 µM (active); in assay [5] it was 1.4 µM (active); in assay [7], 2.8 µM (active). For the same molecule, the concentration at half-maximal activity (AC50) in assay [8] is 1.88 µM (active); in assay [9] it was 2.01 µM (active); in assay [10], 1.07 µM (active); in [11], 7.65 µM (active); in assay [12], 18.8 µM (active); in assay [13], 2.08 µM (active). The half-maximal activity concentration (AC50) in [14] is 12.7 µM (active); in assay [15] it was 15 µM (active); in [16], 7.3 µM (active); in assay [17] it was 12 µM (active); in assay [18], 6.57 µM (active); in [19], 14.7 µM (active). For the same molecule, the AC50 in [20] is 12.2 µM (active). In addition, the molecule was called inactive in assay [6].

In general, AC50 refers to the concentration giving half of the maximal activity seen.
